# In PubChem BioAssay:
# The source made the active and inactive calls.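 How the source made its calls: active means compound raises insulin release from rat beta cells at 5 mM glucose, no numeric limit stated; inactive means the rest.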
# Assay: Wnt pathway potentiators raising nuclear beta-catenin – imaging, WNT3A-conditioned medium, mouse C2C12, NPC library, primary screen (AID 1117326)
# Settings: stimulation, at 2 µM, stronger effect = higher value
# Further: reference of the scale not given here.
row,Structure (SMILES),nuclear beta-catenin stimulation
1,CCN(CCCCOC(=O)c1ccc(OC)c(OC)c1)C(C)Cc1ccc(OC)cc1 (centres undefined),0.5%
2,O=C(O)CSCC(=O)NC1CCSC1=O (centres undefined),1.1%
3,O=C1c2ccccc2C(=O)C1c1ccccc1,0.6%
4,COCCCOc1cc(C[C@@H](C[C@H](N)[C@@H](O)C[C@H](C(=O)NCC(C)(C)C(N)=O)C(C)C)C(C)C)ccc1OC,2.2%
5,Cc1onc(-c2ccccc2Cl)c1C(=O)N[C@@H]1C(=O)N2[C@@H]1SC(C)(C)[C@@H]2C(=O)O,0.3%
6,Cc1cccc(C(=O)O)c1O,0.4%
7,CCCCCCCCCCCCCCCCCCOCC(O)CO (centres undefined),2.8%
8,CCN(CC)CCNC(=O)COc1ccc(OC)cc1,1.9%
9,CN1CCOC(c2ccccc2)c2ccccc2C1 (centres undefined),-1.3%
10,CCCCC(=O)O[C@]1(C(=O)CO)[C@@H](C)C[C@H]2[C@@H]3CCC4=CC(=O)C=C[C@]4(C)[C@@]3(F)[C@@H](O)C[C@@]21C,5.5%
11,C[n+]1c2cc(N)ccc2cc2ccc(N)cc21 (tested in a mixture with another compound),8%
12,CCC(C)n1ncn(-c2ccc(N3CCN(c4ccc(OC[C@H]5CO[C@](Cn6cncn6)(c6ccc(Cl)cc6Cl)O5)cc4)CC3)cc2)c1=O (some centres undefined),34.3%
13,O=c1[nH]cnc2c1ncn2[C@@H]1O[C@H](CO)[C@@H](O)[C@H]1O,3.1%
14,CCN(CCCc1ccccc1)CCCc1ccccc1,4.5%
15,CN1CCN(c2cc3c(cc2F)c(=O)c(C(=O)O)cn3-c2ccc(F)cc2)CC1,0.3%
16,C/C=C1\[C@H]2C=C(C)C[C@]1(N)c1ccc(=O)[nH]c1C2,-0.8%
17,COc1ccccc1OCC(O)CO (centres undefined),0.9%
18,CC1=C(C)C(=O)C(C(CCCCCC(=O)O)c2ccccc2)=C(C)C1=O (centres undefined),-1%
19,NS(=O)(=O)c1cc2c(cc1Cl)NC(C(Cl)Cl)NS2(=O)=O (centres undefined),-0.1%

row,Structure (SMILES),nuclear beta-catenin stimulation
1,C[C@@H]1CN(c2c(F)c(F)c3c(=O)c(C(=O)O)cn(C4CC4)c3c2F)C[C@H](C)N1,1.1%
2,O=C(O)c1ccccc1Nc1cccc(C(F)(F)F)c1,2.3%
3,CCCc1ncc(C[n+]2ccccc2C)c(N)n1,-2%
4,O=C(O)/C=C(\CC(=O)O)C(=O)O,-0.6%
5,Cc1nc2n(c(=O)c1CCN1CCC(c3noc4cc(F)ccc34)CC1)CCC[C@H]2O,-0.1%
6,NC(N)=NCCN1CCCCCCC1,-0.3%
7,Cc1cc(=O)n(-c2ccccc2)n1C,0.3%
8,C[N+]1(C)[C@@H]2CC(OC(=O)[C@H](CO)c3ccccc3)C[C@H]1[C@@H]1O[C@@H]12 (some centres undefined),0.9%
9,CC(C)NC[C@@H](O)COc1cccc2ccccc12,1.7%
10,Cc1c(C(=O)O)c(O)cc2c1C(=O)c1c(O)c([C@@H]3O[C@H](CO)[C@@H](O)[C@H](O)[C@H]3O)c(O)c(O)c1C2=O,0.8%
11,CO[C@H]1C=CO[C@@]2(C)Oc3c(C)c(O)c4c(O)c(c(/C=N/N5CCN(C)CC5)c(O)c4c3C2=O)NC(=O)/C(C)=C\C=C[C@H](C)[C@H](O)[C@@H](C)[C@@H](O)[C@@H](C)[C@H](OC(C)=O)[C@@H]1C,1.2%
12,NC(CS)C(=O)O (centres undefined),0.4%
13,Cc1nc(-c2ccc(OCC(C)C)c(C#N)c2)sc1C(=O)O,0.4%
14,Oc1cccc2[nH]ccc12,-1.2%
15,CCCCCCCCCCCCCCCCC(C(=O)O)C(O)(CC(=O)O)C(=O)O (centres undefined),-0.6%
16,C#CCN[C@@H]1CCc2ccccc21,1.4%
17,Cc1c[nH]c2ccccc12,0.3%
18,CC(=O)Oc1c(C)c(C)c2c(c1C)CC[C@@](C)(CCC[C@H](C)CCC[C@H](C)CCCC(C)C)O2,2%

# Assay: stimulators of insulin release from INS-1E, primary screen, cell-based, 5 mM glucose, NPC library (AID 1117329)
# Settings: rat INS-1E insulin secretion, at 10 µM, stronger effect = higher value
row,Structure (SMILES),insulin secretion stimulation
1,CCN(CCCCOC(=O)c1ccc(OC)c(OC)c1)C(C)Cc1ccc(OC)cc1 (centres undefined),49.6% (active)
2,O=C(O)CSCC(=O)NC1CCSC1=O (centres undefined),-1.9% (inactive)
3,O=C1c2ccccc2C(=O)C1c1ccccc1,-1.2% (inactive)
4,COCCCOc1cc(C[C@@H](C[C@H](N)[C@@H](O)C[C@H](C(=O)NCC(C)(C)C(N)=O)C(C)C)C(C)C)ccc1OC,0.9% (inactive)
5,Cc1onc(-c2ccccc2Cl)c1C(=O)N[C@@H]1C(=O)N2[C@@H]1SC(C)(C)[C@@H]2C(=O)O,-0.3% (inactive)
6,Cc1cccc(C(=O)O)c1O,-1.9% (inactive)
7,CCCCCCCCCCCCCCCCCCOCC(O)CO (centres undefined),1.3% (inactive)
8,CCN(CC)CCNC(=O)COc1ccc(OC)cc1,1.8% (inactive)
9,CN1CCOC(c2ccccc2)c2ccccc2C1 (centres undefined),1.8% (inactive)
10,CCCCC(=O)O[C@]1(C(=O)CO)[C@@H](C)C[C@H]2[C@@H]3CCC4=CC(=O)C=C[C@]4(C)[C@@]3(F)[C@@H](O)C[C@@]21C,-4.4% (inactive)
11,C[n+]1c2cc(N)ccc2cc2ccc(N)cc21 (tested in a mixture with another compound),0.4% (inactive)
12,CCC(C)n1ncn(-c2ccc(N3CCN(c4ccc(OC[C@H]5CO[C@](Cn6cncn6)(c6ccc(Cl)cc6Cl)O5)cc4)CC3)cc2)c1=O (some centres undefined),0.4% (inactive)
13,O=c1[nH]cnc2c1ncn2[C@@H]1O[C@H](CO)[C@@H](O)[C@H]1O,-0.1% (inactive)
14,CCN(CCCc1ccccc1)CCCc1ccccc1,7.3% (inactive)
15,CN1CCN(c2cc3c(cc2F)c(=O)c(C(=O)O)cn3-c2ccc(F)cc2)CC1,-1.1% (inactive)
16,C/C=C1\[C@H]2C=C(C)C[C@]1(N)c1ccc(=O)[nH]c1C2,1.5% (inactive)
17,COc1ccccc1OCC(O)CO (centres undefined),-0.3% (inactive)
18,CC1=C(C)C(=O)C(C(CCCCCC(=O)O)c2ccccc2)=C(C)C1=O (centres undefined),-0.1% (inactive)
19,NS(=O)(=O)c1cc2c(cc1Cl)NC(C(Cl)Cl)NS2(=O)=O (centres undefined),1.15% (inactive)

row,Structure (SMILES),insulin secretion stimulation
1,C[C@@H]1CN(c2c(F)c(F)c3c(=O)c(C(=O)O)cn(C4CC4)c3c2F)C[C@H](C)N1,-0.9% (inactive)
2,O=C(O)c1ccccc1Nc1cccc(C(F)(F)F)c1,0.1% (inactive)
3,CCCc1ncc(C[n+]2ccccc2C)c(N)n1,0.95% (inactive)
4,O=C(O)/C=C(\CC(=O)O)C(=O)O,-2.3% (inactive)
5,Cc1nc2n(c(=O)c1CCN1CCC(c3noc4cc(F)ccc34)CC1)CCC[C@H]2O,1.1% (inactive)
6,NC(N)=NCCN1CCCCCCC1,-1.2% (inactive)
7,Cc1cc(=O)n(-c2ccccc2)n1C,-0.2% (inactive)
8,C[N+]1(C)[C@@H]2CC(OC(=O)[C@H](CO)c3ccccc3)C[C@H]1[C@@H]1O[C@@H]12 (some centres undefined),0.2% (inactive)
9,CC(C)NC[C@@H](O)COc1cccc2ccccc12,15.3% (inactive)
10,Cc1c(C(=O)O)c(O)cc2c1C(=O)c1c(O)c([C@@H]3O[C@H](CO)[C@@H](O)[C@H](O)[C@H]3O)c(O)c(O)c1C2=O,4.4% (inactive)
11,CO[C@H]1C=CO[C@@]2(C)Oc3c(C)c(O)c4c(O)c(c(/C=N/N5CCN(C)CC5)c(O)c4c3C2=O)NC(=O)/C(C)=C\C=C[C@H](C)[C@H](O)[C@@H](C)[C@@H](O)[C@@H](C)[C@H](OC(C)=O)[C@@H]1C,1.4% (inactive)
12,NC(CS)C(=O)O (centres undefined),-0.5% (inactive)
13,Cc1nc(-c2ccc(OCC(C)C)c(C#N)c2)sc1C(=O)O,3.8% (inactive)
14,Oc1cccc2[nH]ccc12,4.05% (inactive)
15,CCCCCCCCCCCCCCCCC(C(=O)O)C(O)(CC(=O)O)C(=O)O (centres undefined),3.2% (inactive)
16,C#CCN[C@@H]1CCc2ccccc21,2.6% (inactive)
17,Cc1c[nH]c2ccccc12,-2.3% (inactive)
18,CC(=O)Oc1c(C)c(C)c2c(c1C)CC[C@@](C)(CCC[C@H](C)CCC[C@H](C)CCCC(C)C)O2,0.3% (inactive)
